Counter-ions that a name gives are not always drawn.
Legend:
Conditions in all cases: treatment time: 24 h
A549-GM130-SQSTM1 [1] = experiment: lowest phenotypically active concentration; higher = less potent
In short: (§1)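 Phenotypic activity depended on meeting both a deviation and a reproducibility criterion. The fifteen gene-edited A549, HepG2 and WPMY1 reporter lines were treated at 0.3, 1, 3 or 9 µM for 24 h, four wells each, then imaged live with features normalised to solvent control wells. Deviation required ≥3 of 4 wells past the 95th percentile of control Euclidean distances, and reproducibility a median replicate Pearson correlation above the 95th percentile of non-replicates.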

A549-ACTB-RAB5A = experiment: phenotypically active (imaging signature differs from DMSO and reproducible) at any of 0.3-9 uM (binary (1 = active, 0 = inactive)); higher = active
In short: as §1

A549-CANX-COX4 = experiment: as above
In short: as §1

A549-GM130-SQSTM1 [2] = experiment: as above
In short: as §1

A549-TP53BP1-CLTA = experiment: as above
In short: as §1

A549-TUBA1B-RELA = experiment: as above
In short: as §1

HepG2-ACTB-RAB5A [3] = experiment: as above
In short: as §1

HepG2-CANX-COX4 = experiment: as above
In short: as §1

HepG2-GM130-SQSTM1 [4] = experiment: as above
In short: as §1

HepG2-TP53BP1-CLTA = experiment: as above
In short: as §1

HepG2-TUBA1B-RELA = experiment: as above
In short: as §1

WPMY1-ACTB-RAB5A = experiment: as above
In short: as §1

WPMY1-CANX-COX4 = experiment: as above
In short: as §1

WPMY1-GM130-SQSTM1 [5] = experiment: as above
In short: as §1

WPMY1-TP53BP1-CLTA [6] = experiment: as above
In short: as §1

WPMY1-TUBA1B-RELA = experiment: as above
In short: as §1

HepG2-ACTB-RAB5A [7] = experiment: lowest phenotypically active concentration; higher = less potent
In short: as §1

HepG2-GM130-SQSTM1 [8] = experiment: as above
In short: as §1

WPMY1-GM130-SQSTM1 [9] = experiment: as above
In short: as §1

WPMY1-TP53BP1-CLTA [10] = experiment: as above
In short: as §1

Compound | lowest phenotypically active concentration (A549-GM130-SQSTM1 [1]) [µM] | phenotypically active (A549-ACTB-RAB5A) | phenotypically active (A549-CANX-COX4) | phenotypically active (A549-GM130-SQSTM1 [2]) | phenotypically active (A549-TP53BP1-CLTA) | phenotypically active (A549-TUBA1B-RELA) | phenotypically active (HepG2-ACTB-RAB5A [3]) | phenotypically active (HepG2-CANX-COX4) | phenotypically active (HepG2-GM130-SQSTM1 [4]) | phenotypically active (HepG2-TP53BP1-CLTA) | phenotypically active (HepG2-TUBA1B-RELA) | phenotypically active (WPMY1-ACTB-RAB5A) | phenotypically active (WPMY1-CANX-COX4) | phenotypically active (WPMY1-GM130-SQSTM1 [5]) | phenotypically active (WPMY1-TP53BP1-CLTA [6]) | phenotypically active (WPMY1-TUBA1B-RELA) | lowest phenotypically active concentration (HepG2-ACTB-RAB5A [7]) [µM] | lowest phenotypically active concentration (HepG2-GM130-SQSTM1 [8]) [µM] | lowest phenotypically active concentration (WPMY1-GM130-SQSTM1 [9]) [µM] | lowest phenotypically active concentration (WPMY1-TP53BP1-CLTA [10]) [µM]
Cc1c(C(=O)Nc2cccc(C(F)(F)F)c2)cc(-c2ccccc2)n1CCCN1CCOCC1 | 9 | 1 (active) | 0 (inactive) | 1 (active) | 0 (inactive) | 0 (inactive) | 0 (inactive) | 0 (inactive) | 0 (inactive) | 0 (inactive) | 0 (inactive) | 0 (inactive) | 0 (inactive) | 0 (inactive) | 0 (inactive) | 0 (inactive) |  |  |  | 
CC(C)[C@@]1(NC(=O)[C@@H]2C[C@@H]3c4cccc5[nH]cc(c45)C[C@H]3N(C)C2)O[C@@]2(O)[C@@H]3CCCN3C(=O)[C@H](Cc3ccccc3)N2C1=O [Dihydroergocristine mesylate] | 9 | 1 (active) | 1 (active) | 1 (active) | 1 (active) | 1 (active) | 1 (active) | 1 (active) | 1 (active) | 1 (active) | 1 (active) | 1 (active) | 1 (active) | 1 (active) | 1 (active) | 1 (active) | 3 | 3 | 9 | 9
CC[C@@H]1C=CC=CC[C@H](C)[C@@H](O)[C@](C)(O)C(=O)[C@H](C)[C@@H](O)[C@H](C)C(=O)[C@H](C)[C@@H](O)[C@H](C)C=CC(=O)O[C@H]2[C@@H](C)[C@@H](CC1)O[C@@]1(CC[C@@H](C)[C@@H](C[C@H](C)O)O1)[C@@H]2C [Oligomycin A] | ≤ 0.3 | 1 (active) | 1 (active) | 1 (active) | 1 (active) | 1 (active) | 1 (active) | 1 (active) | 1 (active) | 1 (active) | 1 (active) | 0 (inactive) | 1 (active) | 0 (inactive) | 0 (inactive) | 0 (inactive) | ≤ 0.3 | ≤ 0.3 |  | 
C[C@H]1O[C@@H](O[C@H]2[C@@H](O)C[C@H](O[C@H]3[C@@H](O)C[C@H](O[C@H]4CC[C@@]5(C)[C@H](CC[C@@H]6[C@@H]5CC[C@]5(C)[C@@H](C7=CC(=O)OC7)[C@@H](O)C[C@]65O)C4)O[C@@H]3C)O[C@@H]2C)C[C@H](O)[C@@H]1O [Gitoxin] | ≤ 0.3 | 1 (active) | 1 (active) | 1 (active) | 1 (active) | 1 (active) | 1 (active) | 1 (active) | 1 (active) | 1 (active) | 1 (active) | 1 (active) | 1 (active) | 1 (active) | 1 (active) | 1 (active) | ≤ 0.3 | 1 | 1 | ≤ 0.3
CN1CCC2=C[C@H](O)[C@H]3OC(=O)c4cc5c(cc4[C@H]3[C@@H]21)OCO5 [Hippeastrine hydrobromide] |  | 1 (active) | 0 (inactive) | 0 (inactive) | 0 (inactive) | 0 (inactive) | 0 (inactive) | 1 (active) | 0 (inactive) | 0 (inactive) | 0 (inactive) | 0 (inactive) | 0 (inactive) | 0 (inactive) | 0 (inactive) | 0 (inactive) |  |  |  | 
CC[C@]12C=CCN3CC[C@]4(C(=C(C(=O)OC)C1)Nc1ccccc14)[C@@H]32 [Tabersonine dichlorhydrate] | 9 | 1 (active) | 1 (active) | 1 (active) | 0 (inactive) | 1 (active) | 1 (active) | 1 (active) | 1 (active) | 1 (active) | 1 (active) | 1 (active) | 1 (active) | 1 (active) | 1 (active) | 1 (active) | 9 | 9 | 9 | 9
Cc1sc2c(c1C)C(c1ccc(Cl)cc1)=N[C@@H](CC(=O)OC(C)(C)C)c1nnc(C)n1-2 | ≤ 0.3 | 1 (active) | 1 (active) | 1 (active) | 1 (active) | 1 (active) | 1 (active) | 1 (active) | 1 (active) | 1 (active) | 1 (active) | 1 (active) | 1 (active) | 1 (active) | 1 (active) | 1 (active) | ≤ 0.3 | ≤ 0.3 | ≤ 0.3 | ≤ 0.3
C[C@@H]1CC[C@H]2[C@@H](C)C(=O)O[C@@H]3O[C@@]4(C)CC[C@@H]1[C@]32OO4 [Artemisinin] | 3 | 1 (active) | 0 (inactive) | 1 (active) | 1 (active) | 1 (active) | 1 (active) | 0 (inactive) | 1 (active) | 1 (active) | 1 (active) | 1 (active) | 1 (active) | 1 (active) | 1 (active) | 1 (active) | 3 | 3 | ≤ 0.3 | 1
O=C(NCCN1CCC2(CC1)C(=O)NCN2c1cccc(F)c1)c1ccc(F)c(F)c1 [ML 298 hydrochloride] | 9 | 1 (active) | 1 (active) | 1 (active) | 1 (active) | 1 (active) | 1 (active) | 0 (inactive) | 1 (active) | 1 (active) | 1 (active) | 1 (active) | 1 (active) | 1 (active) | 0 (inactive) | 1 (active) | 9 | 9 | 9 | 
COc1ccc(N(C(=O)Oc2c(C)cccc2C)c2ccnc(Nc3ccc(N4CCN(C)CC4)cc3)n2)c(OC)c1 | 1 | 1 (active) | 1 (active) | 1 (active) | 1 (active) | 1 (active) | 1 (active) | 1 (active) | 1 (active) | 1 (active) | 1 (active) | 1 (active) | 0 (inactive) | 0 (inactive) | 1 (active) | 0 (inactive) | ≤ 0.3 | 3 |  | 3
